From the supplement of paper PMC10037445
In all, about 2,900 compounds were measured (“NF-kB SEAP reporter activity, fold change vs agonist alone”: median about 0.99, highest 2% from about 2.6 on). The sample holds the highest values, similar compounds and a random draw of the others, so the mix is not that of the screen.

Assays:
[1] = system: RAW-Dual; test: NF-kB SEAP reporter activity, fold change vs agonist alone; higher = enhanced NF-kB activity; conditions: cytotoxicity flag (confluency mask): not cytotoxic
How it was run: (§1)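 RAW-Dual macrophages (50,000 cells/well in DMEM, 384-well plates) received 50 nL of library stock by pin tool, then a PRR agonist 1 h later, and were kept at 37 °C, 5% CO2. After 20 hours, supernatant was read for IRF by QuantiLuc luminescence and for NF-κB by QuantiBlue absorbance at 620 nm. Reporter activity is fold change over agonist-alone wells. Cytotoxic wells had IncuCyte confluency below 70% of agonist controls in both mask sets.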

[2] = system: RAW-Dual; test: NF-kB SEAP reporter activity, fold change vs agonist alone; cytotoxicity flag (confluency mask): not cytotoxic; higher = enhanced NF-kB activity
How it was run: as §1

[3] = library stock concentration (final ~1000-fold dilution): 10 mM, agonist: Imiquimod (TLR7) […]
[4] = library stock concentration (final ~1000-fold dilution): 10 mM, agonist: MPLA (TLR4) […]
[5] = agonist: ODN 1826 (TLR9) 0.5 ug/mL
[6] = agonist: Pam2CSK4 (TLR2/6) 0.1 ug/mL
[7] = agonist: Pam3CSK4 (TLR2/1) 0.1 ug/mL

Compound: COc1ccc(S(=O)(=O)Nc2cc(-c3c(O)ccc4ccccc34)c(O)c3ccccc23)cc1
- NF-kB SEAP reporter activity [1, 3]: 1.17
- NF-kB SEAP reporter activity [1, 4]: 1.61

Compound: COc1ccc(S(=O)(=O)Nc2cc(-c3c(O)ccc4ccccc34)c(O)c3ccccc23)cc1 (library stock concentration (final ~1000-fold dilution): 10 mM)
- NF-kB SEAP reporter activity ([2]; agonist: LPS (TLR4) 0.1 ug/mL): 4.3
- NF-kB SEAP reporter activity [2, 5]: 1.09
- NF-kB SEAP reporter activity [2, 6]: 1.29
- NF-kB SEAP reporter activity [2, 7]: 1.38

Compound: CCOc1ccc(Cc2cc(C34OCC(CO)(O3)C(O)C(O)C4O)ccc2Cl)cc1 (configuration not stated) (library stock concentration (final ~1000-fold dilution): 10 mM)
- NF-kB SEAP reporter activity ([2]; agonist: LPS (TLR4) 0.1 ug/mL): 0.975
- NF-kB SEAP reporter activity [2, 5]: 1.1
- NF-kB SEAP reporter activity [2, 6]: 1.13
- NF-kB SEAP reporter activity [2, 7]: 0.829

Compound: CN1CC(=O)N2C(Cc3c([nH]c4ccccc34)C2c2ccc3c(c2)OCO3)C1=O (configuration not stated) (library stock concentration (final ~1000-fold dilution): 10 mM)
- NF-kB SEAP reporter activity ([2]; agonist: LPS (TLR4) 0.1 ug/mL): 1.17
- NF-kB SEAP reporter activity [2, 5]: 1.18
- NF-kB SEAP reporter activity [2, 6]: 1.13
- NF-kB SEAP reporter activity [2, 7]: 1.11

Compound: O=S(=O)(NCCSSCCNS(=O)(=O)c1cc(Cl)ccc1Cl)c1cc(Cl)ccc1Cl (library stock concentration (final ~1000-fold dilution): 10 mM)
- NF-kB SEAP reporter activity ([2]; agonist: LPS (TLR4) 0.1 ug/mL): 0.705
- NF-kB SEAP reporter activity [2, 5]: 0.705
- NF-kB SEAP reporter activity [2, 6]: 0.573
- NF-kB SEAP reporter activity [2, 7]: 0.312

Compound: Cc1cc([N+](=O)[O-])ccc1NS(=O)(=O)c1cc(Cl)ccc1Cl (library stock concentration (final ~1000-fold dilution): 10 mM)
- NF-kB SEAP reporter activity ([2]; agonist: LPS (TLR4) 0.1 ug/mL): 3.09
- NF-kB SEAP reporter activity [2, 5]: 0.67
- NF-kB SEAP reporter activity [2, 6]: 0.323
- NF-kB SEAP reporter activity [2, 7]: 0.349

Compound: Cc1ccc([N+](=O)[O-])cc1S(=O)(=O)N(C)C
- NF-kB SEAP reporter activity [1, 3]: 0.951
- NF-kB SEAP reporter activity [1, 4]: 1.14

Compound: COC(C)Cn1c(=O)n(C)c2cnc3ccc(-c4cncc(C(C)(C)O)c4)cc3c21 (configuration not stated) (library stock concentration (final ~1000-fold dilution): 10 mM)
- NF-kB SEAP reporter activity ([2]; agonist: LPS (TLR4) 0.1 ug/mL): 1.84
- NF-kB SEAP reporter activity [2, 5]: 1.26
- NF-kB SEAP reporter activity [2, 6]: 0.476
- NF-kB SEAP reporter activity [2, 7]: 1.03

Compound: CN1CC(=O)N2C(Cc3c([nH]c4ccccc34)C2c2ccc3c(c2)OCO3)C1=O (configuration not stated)
- NF-kB SEAP reporter activity [1, 3]: 0.955
- NF-kB SEAP reporter activity [1, 4]: 0.984

Compound: Cc1cc([N+](=O)[O-])ccc1NS(=O)(=O)c1cc(Cl)ccc1Cl
- NF-kB SEAP reporter activity [1, 3]: 1.01
- NF-kB SEAP reporter activity [1, 4]: 1.41

Compound: COc1ccc(CCN(C)CCCC(C#N)(c2ccc(OC)c(OC)c2)C(C)C)cc1OC.Cl (configuration not stated)
- NF-kB SEAP reporter activity [1, 3]: 0.98
- NF-kB SEAP reporter activity [1, 4]: 1.03

Compound: CCOc1ccc(Cc2cc(C34OCC(CO)(O3)C(O)C(O)C4O)ccc2Cl)cc1 (configuration not stated)
- NF-kB SEAP reporter activity [1, 4]: 1.09

Compound: O=S(=O)(NCCSSCCNS(=O)(=O)c1cc(Cl)ccc1Cl)c1cc(Cl)ccc1Cl
- NF-kB SEAP reporter activity [1, 3]: 1.13
- NF-kB SEAP reporter activity [1, 4]: 1.03

Compound: Cc1ccc([N+](=O)[O-])cc1S(=O)(=O)N(C)C (library stock concentration (final ~1000-fold dilution): 10 mM)
- NF-kB SEAP reporter activity ([2]; agonist: LPS (TLR4) 0.1 ug/mL): 1.07
- NF-kB SEAP reporter activity [2, 5]: 0.867
- NF-kB SEAP reporter activity [2, 6]: 0.994
- NF-kB SEAP reporter activity [2, 7]: 1.36

Compound: COc1ccc(CCN(C)CCCC(C#N)(c2ccc(OC)c(OC)c2)C(C)C)cc1OC.Cl (configuration not stated) (library stock concentration (final ~1000-fold dilution): 10 mM)
- NF-kB SEAP reporter activity ([2]; agonist: LPS (TLR4) 0.1 ug/mL): 1.06
- NF-kB SEAP reporter activity [2, 5]: 0.89
- NF-kB SEAP reporter activity [2, 6]: 0.949
- NF-kB SEAP reporter activity [2, 7]: 1.04

Compound: COC(C)Cn1c(=O)n(C)c2cnc3ccc(-c4cncc(C(C)(C)O)c4)cc3c21 (configuration not stated)
- NF-kB SEAP reporter activity [1, 3]: 0.865
- NF-kB SEAP reporter activity [1, 4]: 1.85

Compound: CC(=O)c1c(C)c2cnc(Nc3ccc(N4CCNCC4)cn3)nc2n(C2CCCC2)c1=O.O=S(=O)(O)CCO
- NF-kB SEAP reporter activity ([1]; library stock concentration (final ~1000-fold dilution): 10 mM water, agonist: Imiquimod (TLR7) […]): 0.674
- NF-kB SEAP reporter activity ([1]; library stock concentration (final ~1000-fold dilution): 10 mM water, agonist: MPLA (TLR4) […]): 1.09

Compound: CC(=O)c1c(C)c2cnc(Nc3ccc(N4CCNCC4)cn3)nc2n(C2CCCC2)c1=O.O=S(=O)(O)CCO (library stock concentration (final ~1000-fold dilution): 10 mM water)
- NF-kB SEAP reporter activity ([2]; agonist: LPS (TLR4) 0.1 ug/mL): 1.71
- NF-kB SEAP reporter activity [2, 5]: 0.449
- NF-kB SEAP reporter activity [2, 6]: 0.752
- NF-kB SEAP reporter activity [2, 7]: 1.29

Compound: CCC(Nc1ncnc2[nH]cnc12)c1nc2cccc(F)c2c(=O)n1-c1ccccc1 (configuration not stated) (library stock concentration (final ~1000-fold dilution): 10 mM)
- NF-kB SEAP reporter activity ([2]; agonist: LPS (TLR4) 0.1 ug/mL): 1.27
- NF-kB SEAP reporter activity [2, 5]: 1.08
- NF-kB SEAP reporter activity [2, 6]: 0.969
- NF-kB SEAP reporter activity [2, 7]: 0.843

Compound: CCC(Nc1ncnc2[nH]cnc12)c1nc2cccc(F)c2c(=O)n1-c1ccccc1 (configuration not stated)
- NF-kB SEAP reporter activity [1, 3]: 0.75
- NF-kB SEAP reporter activity [1, 4]: 0.952

Compound: CC(NC(=O)c1ncnc(N)c1Cl)c1ncc(C(=O)Nc2cc(C(F)(F)F)c(Cl)cn2)s1 (configuration not stated)
- NF-kB SEAP reporter activity [1, 3]: 0.623
- NF-kB SEAP reporter activity [1, 4]: 0.876

Compound: CC(NC(=O)c1ncnc(N)c1Cl)c1ncc(C(=O)Nc2cc(C(F)(F)F)c(Cl)cn2)s1 (configuration not stated) (library stock concentration (final ~1000-fold dilution): 10 mM)
- NF-kB SEAP reporter activity ([2]; agonist: LPS (TLR4) 0.1 ug/mL): 0.632
- NF-kB SEAP reporter activity [2, 5]: 0.495
- NF-kB SEAP reporter activity [2, 6]: 0.383
- NF-kB SEAP reporter activity [2, 7]: 0.417

Compound: O=C1C(Cc2ccc(O)cc2)N2C(=O)CCN(C(=O)NCc3ccccc3)C2CN1Cc1cccc2ccccc12 (configuration not stated) (library stock concentration (final ~1000-fold dilution): 10 mM)
- NF-kB SEAP reporter activity ([2]; agonist: LPS (TLR4) 0.1 ug/mL): 3.72
- NF-kB SEAP reporter activity [2, 5]: 1.08
- NF-kB SEAP reporter activity [2, 6]: 0.484
- NF-kB SEAP reporter activity [2, 7]: 0.63

Compound: O=C1C(Cc2ccc(O)cc2)N2C(=O)CCN(C(=O)NCc3ccccc3)C2CN1Cc1cccc2ccccc12 (configuration not stated)
- NF-kB SEAP reporter activity [1, 3]: 1.45
- NF-kB SEAP reporter activity [1, 4]: 2.26

Compound: CNCCN1CCC(OCc2ccccc2)CC1.Cl.Cl (library stock concentration (final ~1000-fold dilution): 10 mM)
- NF-kB SEAP reporter activity ([2]; agonist: LPS (TLR4) 0.1 ug/mL): 1.03
- NF-kB SEAP reporter activity [2, 5]: 1.45
- NF-kB SEAP reporter activity [2, 6]: 0.877
- NF-kB SEAP reporter activity [2, 7]: 1.53

Compound: CNCCN1CCC(OCc2ccccc2)CC1.Cl.Cl
- NF-kB SEAP reporter activity [1, 3]: 1.55
- NF-kB SEAP reporter activity [1, 4]: 0.921
